Laboratory results: PubChem BioAssay (NCATS)
Records with an inconclusive call do not appear. The source made the active and inactive calls. Unless noted, calls come from the whole dose curve; as a rule, active = well fitted curve in the direction sought with a large enough effect; inconclusive = small, poorly fitted or top-dose-only effect, or another doubt; inactive = no such curve, though single readings can be large; an effect the other way counts as inactive or inconclusive.

Legend:
[1] = Confirmation and Secondary Assay for Modulators of Hemoglobin Beta Chain Splicing at IVS2 654 locus (AID 910);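 note: HeLa cells stably carrying EGFP split by mutant beta-globin IVS2-654 intron; per-well total GFP intensity by laser scanning cytometry after 2-day treatment; % of control where 0% means no effect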
Procedure, shortened: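 Readout: per-well total peak green fluorescence (488 nm ex, 500–520 nm em) from objects 5–250 µm, reflecting correct splicing of an EGFP-654 reporter. Compounds were applied for 2 days at 37 °C to overnight-plated HeLa EGFP-654 cells; controls were DMSO and 500 nM IVS2-654 PNA.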

[2] = qHTS Assay for Identification of Small Molecule Agonists for Thrombopoietin (TPO) Signaling Pathway (AID 917); note: % is set by controls: 0 for no effect and ±100 for the full control effect
Procedure, shortened: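 Stimulation at the TPO EC50 (26 pM final) was used to detect activators. Ba/F3 mouse cells bearing human TPO receptor and a luciferase reporter under the Glycoprotein IIb promoter were exposed to compounds for 24 hrs at 37 C.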

[3] = Confirmation and Secondary Assay for Modulators of Hemoglobin Beta Chain Splicing at IVS2 705 locus (AID 930);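 note: HeLa cells stably expressing the EGFP-705 splicing reporter; series mostly up to about 46 µM; % of control where 0% means no effect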
Procedure, shortened: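 HeLa cells stably carrying EGFP interrupted by mutant beta-globin IVS2-705 intron (CMV-driven) were seeded at 500 cells/well, treated next day with compound for 2 days at 37C; corrected splicing restores EGFP, read as total peak GFP intensity per well.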

[4] = biological target: Muscarinic acetylcholine receptor M1 (Rattus norvegicus) (UniProt P08482); test: qHTS Assay for Antagonists of Acetylcholine Muscarinic M1 Receptor: Measurement of IP-One Response (AID 944); note: nearly all actives have a fitted effect of over 75% in size
Muscarinic acetylcholine receptor M1 (Rattus norvegicus), sequence (P08482 whole entry, looked up): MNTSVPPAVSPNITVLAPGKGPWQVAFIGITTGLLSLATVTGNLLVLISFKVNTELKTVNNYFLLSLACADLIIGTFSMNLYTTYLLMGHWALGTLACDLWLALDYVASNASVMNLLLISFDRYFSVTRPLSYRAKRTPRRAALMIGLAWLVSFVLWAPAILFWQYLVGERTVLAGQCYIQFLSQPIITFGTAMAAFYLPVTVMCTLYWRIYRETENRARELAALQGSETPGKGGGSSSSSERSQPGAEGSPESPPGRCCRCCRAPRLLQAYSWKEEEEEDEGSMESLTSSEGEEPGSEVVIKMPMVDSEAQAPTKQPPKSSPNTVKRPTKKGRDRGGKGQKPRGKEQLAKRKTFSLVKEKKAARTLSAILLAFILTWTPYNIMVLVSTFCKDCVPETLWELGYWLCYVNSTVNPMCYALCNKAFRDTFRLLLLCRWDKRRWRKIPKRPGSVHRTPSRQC
Procedure, shortened: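 Antagonism was measured as loss of carbachol-driven (EC80) IP1 accumulation in CHO cells carrying rat M1, using a homogeneous IP-One TR-FRET kit read at 620 and 665 nm.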

[5] = biological target: Pyruvate kinase PKM (Homo sapiens) (UniProt P14618); test: qHTS Assay for Activators of Human Muscle Pyruvate Kinase (AID 954; active = well fitted curve in the direction sought with a large enough effect, not every such curve was filed as active;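 note: 0% = uninhibited enzyme and -100% = no enzyme or full thiadiazolimine inhibition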)
Pyruvate kinase PKM (Homo sapiens), sequence (P14618 whole entry, looked up): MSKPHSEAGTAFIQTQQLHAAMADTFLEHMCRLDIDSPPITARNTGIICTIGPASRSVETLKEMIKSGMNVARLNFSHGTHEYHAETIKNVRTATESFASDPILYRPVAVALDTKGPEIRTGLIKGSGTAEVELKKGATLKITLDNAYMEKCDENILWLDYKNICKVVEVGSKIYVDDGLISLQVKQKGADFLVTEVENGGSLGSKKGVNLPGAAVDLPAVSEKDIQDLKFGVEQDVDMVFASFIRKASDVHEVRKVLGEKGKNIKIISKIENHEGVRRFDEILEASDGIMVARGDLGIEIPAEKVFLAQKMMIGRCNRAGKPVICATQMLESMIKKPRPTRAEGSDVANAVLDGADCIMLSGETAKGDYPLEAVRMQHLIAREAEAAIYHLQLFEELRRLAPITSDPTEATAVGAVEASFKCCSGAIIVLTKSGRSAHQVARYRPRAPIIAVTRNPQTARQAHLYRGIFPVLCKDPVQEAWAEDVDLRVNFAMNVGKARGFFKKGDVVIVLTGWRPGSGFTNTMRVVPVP
Procedure, shortened: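 ATP production by PKM2 detected via luciferase luminescence after 1 h room-temperature reaction (0.1 nM enzyme, PEP at Km 0.5 mM, ADP 0.1 mM, pH 7.2 imidazole buffer). Inhibition scaled to no-enzyme control; activation referenced to 0.3 nM enzyme wells.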

[6] = biological target: Pyruvate kinase (Leishmania mexicana) (UniProt Q27686); test: qHTS Validation Assay for Activators of Leishmania Mexicana Pyruvate Kinase (AID 959)
Pyruvate kinase (Leishmania mexicana), sequence (Q27686 2-499 E452W): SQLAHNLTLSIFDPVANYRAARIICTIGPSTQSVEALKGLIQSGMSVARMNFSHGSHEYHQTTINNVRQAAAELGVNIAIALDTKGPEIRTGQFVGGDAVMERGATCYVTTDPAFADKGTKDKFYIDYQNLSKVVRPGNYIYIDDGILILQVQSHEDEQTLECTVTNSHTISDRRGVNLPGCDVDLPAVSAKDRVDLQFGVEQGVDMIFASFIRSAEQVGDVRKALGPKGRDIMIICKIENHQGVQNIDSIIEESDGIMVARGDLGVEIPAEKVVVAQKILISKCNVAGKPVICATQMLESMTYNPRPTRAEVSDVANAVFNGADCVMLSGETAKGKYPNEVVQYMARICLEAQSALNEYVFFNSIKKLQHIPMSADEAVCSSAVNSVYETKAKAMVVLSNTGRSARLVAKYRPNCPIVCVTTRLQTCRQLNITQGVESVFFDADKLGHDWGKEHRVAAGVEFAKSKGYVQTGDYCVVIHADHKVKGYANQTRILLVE
Procedure, shortened: (§1)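 LmPYK E451W 0.2 nM; 0.5 mM PEP, 0.1 mM ADP, 7 mM MgCl2, 50 mM KCl, imidazole pH 7.2, 0.01% Tween 20, 0.05% BSA; 1 h RT; PKLight luminescence; DMSO-normalized.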

[7] = Cell Viability - LYMP2-001 (AID 921); note: nearly all actives have a fitted effect of over 70% in size; note: potency is the fitted concentration of half-maximal effect
Procedure, shortened: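 Human lymphoblastoid LYMP2-001 cells, 2500 per well, in complete medium, treated 24 h at 37 C. Viability from cellular ATP by CellTiter-Glo luminescence; AC50 from Hill-equation fits of qHTS concentration-response.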

[8] = MultiTox-Fluor Cytotoxicity Assay - LYMP1-001 - Dead Cells (AID 946); note: potency is the fitted concentration of half-maximal effect
Procedure, shortened: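 Cytotoxicity as increased dead-cell protease fluorescence (bis-AAF-R110, 485/520 nm), read 60 min after MultiTox-Fluor reagent. Human lymphoblastoid line exposed 16 h; Hill-fitted AC50, with DMSO as 0% and 15 uM tetraoctylammonium bromide as 100%.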

[9] = MultiTox-Fluor Cytotoxicity Assay - LYMP1-001 - Live Cells (AID 947); note: potency is the fitted concentration of half-maximal effect
[10] = Cell Viability - LYMP1-002 - Assay at 16 hr (AID 948); note: potency is the fitted concentration of half-maximal effect
Procedure, shortened: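 LYMP1-002 human lymphoblastoid cells, 2500/well, were treated with compounds for 16 hr at 37 C in complete medium. Viability was read as intracellular ATP by CellTiter-Glo luminescence, and AC50 was derived from a Hill fit to concentration-response data.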

[11] = MultiTox-Fluor Cytotoxicity Assay - LYMP1-002 - Live Cells (AID 955);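 note: cells exposed to compound for 16 hours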; note: potency is the fitted concentration of half-maximal effect
Procedure, shortened: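 In this qHTS viability format, lymphoblastoid cells (LYMP1-002, human) received compound for 16 hr at 37 C. Fluorogenic GF-AFC cleavage by viable cells was detected at 405/510 nm after 1 h at room temperature.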

[12] = MultiTox-Fluor Cytotoxicity Assay - LYMP1-002 - Dead Cells (AID 960); note: nearly all actives have a fitted effect of over 60% in size; note: potency is the fitted concentration of half-maximal effect
Procedure, shortened: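 Concentration-dependent increases in membrane-leaked protease activity are quantified in LYMP1-002 cells after 16 hr treatment; values are normalized against DMSO and tetraoctylammonium bromide (15 uM) controls and AC50 derived by Hill modeling.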

[13] = MultiTox-Fluor Cytotoxicity Assay - LYMP1-003 - Dead Cells (AID 961); note: nearly all actives have a fitted effect of over 70% in size; note: potency is the fitted concentration of half-maximal effect
Procedure, shortened: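 Dead-cell protease release, detected as bis-AAF-R110 fluorescence at 485/520 nm, was measured in LYMP1-003 cells after 16 h compound treatment at 37 C. AC50 values came from Hill-modeled qHTS curves normalized to DMSO (0%) and 15 uM tetraoctylammonium bromide (100%).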

[14] = MultiTox-Fluor Cytotoxicity Assay - LYMP1-003 - Live Cells (AID 962);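 note: cells exposed to compound for 16 hours at 37 °C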; note: potency is the fitted concentration of half-maximal effect
Procedure, shortened: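 Human lymphoblastoid line LYMP1-003 in complete culture medium, treated 16 hr with titrated compounds. Viable cells quantified via cell-permeant GF-AFC substrate fluorescence; AC50 derived by Hill fitting.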

[15] = Cell Viability - LYMP1-003 - Assay at 24 hr (AID 963); note: potency is the fitted concentration of half-maximal effect
Procedure, shortened: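 The lymphoblastoid line was treated with titrated compounds for 24 hours, and viable cell number estimated from luciferase-based ATP luminescence.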

[16] = qHTS Assay for Identification of Small Molecule Agonists for Hypoxia Response Element Signaling Pathway (AID 914; active = well fitted activation curve with a large enough effect in the signal ratio, with a control signal flat, not every such curve was filed as active; the % refers to the signal ratio; note: % of control where 0% means no effect); details: ME-180 HRE-bla reporter, beta-lactamase ratio, CoCl2, 17 h; hits give high values
Procedure, shortened: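 ME-180 cells carrying an HRE-driven beta-lactamase reporter were treated with compounds in a titration series plus an EC50 level of CoCl2 for 17 h at 37 degrees Celsius; CCF4 readout as the 460nm/530nm ratio gave AC50 values.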

[17] = biological target: Cytochrome P450 2C19 (Homo sapiens) (UniProt P33261); test: qHTS Assay for Inhibitors and Substrates of Cytochrome P450 2C19 (AID 899); note: % is set by controls: 0 for no effect and ±100 for the full control effect; nearly all actives have a fitted effect of over 60% in size
Cytochrome P450 2C19 (Homo sapiens), sequence (P33261 whole entry, looked up): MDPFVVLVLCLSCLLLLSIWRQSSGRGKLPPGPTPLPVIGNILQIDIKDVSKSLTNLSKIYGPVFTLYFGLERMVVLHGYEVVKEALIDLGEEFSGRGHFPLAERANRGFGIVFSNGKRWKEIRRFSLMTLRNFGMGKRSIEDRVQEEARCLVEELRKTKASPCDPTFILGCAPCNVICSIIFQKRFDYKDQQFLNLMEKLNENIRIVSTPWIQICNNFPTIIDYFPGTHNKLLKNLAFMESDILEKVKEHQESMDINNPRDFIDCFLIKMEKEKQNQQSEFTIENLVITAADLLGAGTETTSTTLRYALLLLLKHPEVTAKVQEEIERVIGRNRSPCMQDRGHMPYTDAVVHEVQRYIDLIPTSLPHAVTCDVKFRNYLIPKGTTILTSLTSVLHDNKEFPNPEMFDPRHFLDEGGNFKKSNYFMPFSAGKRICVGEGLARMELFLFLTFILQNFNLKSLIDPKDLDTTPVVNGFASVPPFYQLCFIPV
Procedure, shortened: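 Reactions contain 5nM enzyme, 10uM Luciferin-H EGE (KM) and 50mM KPO4; compound preincubates 10 min at 37C, NADPH regeneration starts turnover for 60 min. Luminescence after detection reagent gives activity.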

[18] = qHTS Assay for Identification of Small Molecule Antagonists for Thrombopoietin (TPO) Signaling Pathway (AID 918); details: TPO-dependent cell signaling reporter, antagonist mode; note: potency is the fitted concentration of half-maximal effect; nearly all actives have a fitted effect of over 60% in size
Procedure, shortened: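 Antagonist mode at EC50 TPO (26 pM) in IL-3-free medium; murine Ba/F3 cells with human TPO receptor and GPIIb-promoter luciferase, 24 hrs at 37 C before luminescent detection.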

[19] = biological target: Muscarinic acetylcholine receptor M1 (Rattus norvegicus) (UniProt P08482); test: qHTS Assay for Antagonists of Acetylcholine Muscarinic M1 Receptor: Kinetic Measurement of Intracellular Calcium Response (AID 943);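 note: Fluo-4 calcium signal as peak divided by basal fluorescence over 4 min; series mostly up to about 35 µM; nearly all actives have a fitted effect of over 75% in size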
Procedure, shortened: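 Quantitative HTS in CHO-M1 (rat receptor) cells: 10 min compound exposure ahead of 100 nM carbachol, Fluo-4 fluorescence followed 4 min, value expressed as peak-to-basal ratio.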

[20] = biological target: Pyruvate kinase (Leishmania mexicana) (UniProt Q27686); test: qHTS Validation Assay for Inhibitors of Leishmania Mexicana Pyruvate Kinase (AID 945);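 note: 0% = DMSO only neutral control wells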
Procedure, shortened: as §1

O=C(O)c1cc2cc(Cc3cccnc3)ccc2o1
inactive: outcome [1] | outcome [2] | outcome [3] | Potency [4] | outcome [5] | outcome [6]

Oc1c(Cl)cc(Cl)cc1Sc1cc(Cl)cc(Cl)c1O
active: Potency [7] 39.8 µM
inactive: outcome [1] | outcome [3] | Potency [8] | Potency [9] | Potency [10] | Potency [11] | Potency [12] | Potency [13] | Potency [14] | Potency [15]

CC/C(=C(/CC)c1ccc(O)cc1)c1ccc(O)cc1
inactive: outcome [1] | Potency [7] | outcome [3] | Potency [9] | Potency [10] | Potency [11] | Potency [13] | Potency [14] | Potency [15]

CN(C)/N=N/c1nc[nH]c1C(N)=O
inactive: outcome [1] | Potency [7] | outcome [3] | Potency [8] | Potency [9] | Potency [10] | Potency [11] | Potency [12] | Potency [13] | Potency [14] | Potency [15]

Cc1c(N(C)CS(=O)(=O)O)c(=O)n(-c2ccccc2)n1C
inactive: outcome [1] | activation [16] -4.84% | outcome [3]

CC(=O)Oc1ccc(C(c2ccc(OC(C)=O)cc2)c2ccccn2)cc1
inactive: outcome [1] | Potency [7] | outcome [3] | Potency [8] | Potency [9] | Potency [10] | Potency [11] | Potency [12] | Potency [13] | Potency [14] | Potency [15]

CN1CCC(=C2c3ccccc3Sc3ccccc32)CC1
inactive: outcome [1] | outcome [3]

Oc1ccc(O)cc1
inactive: Potency [17] | outcome [3] | outcome [19] | outcome [20] | outcome [5]
active: Potency [18] 12.6 µM | Potency [7] 25.1 µM | Potency [10] 31.6 µM | Potency [12] 12.6 µM | Potency [13] 12.6 µM | Potency [14] 50.1 µM | Potency [15] 39.8 µM

NC(=NCCCCCCN=C(N)/N=C(\N)Nc1ccc(Cl)cc1)/N=C(\N)Nc1ccc(Cl)cc1
active: Potency [7] 39.8 µM | Potency [8] 50.1 µM | Potency [9] 39.8 µM | Potency [10] 50.1 µM | Potency [11] 15.8 µM | Potency [13] 31.6 µM | Potency [14] 50.1 µM | Potency [15] 50.1 µM
inactive: outcome [1] | outcome [3]

C=C(CC)C(=O)c1ccc(OCC(=O)O)c(Cl)c1Cl
inactive: outcome [1] | outcome [3] | Potency [9] | Potency [11] | Potency [14] | Potency [15]
active: Potency [7] 50.1 µM | Potency [12] 31.6 µM | Potency [13] 50.1 µM

O=C1OC(c2ccc(O)cc2)(c2ccc(O)cc2)c2ccccc21
active: Potency [12] 15.8 µM
inactive: outcome [1] | Potency [7] | outcome [3] | Potency [8] | Potency [10] | Potency [11] | Potency [13] | Potency [14] | Potency [15]
